Source: PubChem (several laboratories)
Compounds with a hit are over-represented: about 1.1% of the library has one in this group of screens.
CaV13 FRET inh = Primary screen for inhibitors of IQ motif and Ca2+-dependent inactivation inhibitor domain binding in CACNA1D, Förster resonance energy transfer in living cells, … | HEK cells, CFP/YFP FRET ICDI-IQ, plate reader, 10 min; percent FRET-ratio fall versus neutral wells | inhibition, % at 12.3 µM | hit rate 0.098% among 340,000 | AID 743397;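 active = mean replicate inhibition of at least 30% and at least 1% of replicates passing that level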
ABCB6 inh 2 = inhibitors of human ABC transporter ABCB6 | Q9NP58 | K562-ABCB6 porphyrin accumulation, flow cytometry, 1 h; hits give low values | fluorescence ratio to DMSO, % at 10 µM | hit rate 0.19% among 360,000 | AID 602162;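 active = fluorescence ratio to DMSO below 75%, the collection mean minus 3 SD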;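 also: signal is porphyrin accumulated inside mitochondria; lower ratio means ABCB6 inhibition with less porphyrin fluorescence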
Exocytosis inh = lytic granule exocytosis inhibition | AID 651702 | hit rate 0.66% among 360,000 | inhibition, % at 10 µM | TALL-104 LAMP-1 surface exposure, flow cytometry; cells stimulated with thapsigargin and PMA;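 active = inhibition above about 55%, limit read from the data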
VLA-4 inh = inhibition in a human VLA-4 binding assay; P13612; hit rate 0.2% among 330,000; VLA-4 expressing cells, ligand binding flow cytometry; inhibition, % (about 7 µM as worked out from the volumes in the protocol); in the data active = inhibition above about 50%
Granule exo CP1 = lytic granule exocytosis inhibition | shares compounds with Exocytosis inh | TALL-104 cells, LAMP-1 externalization, flow cytometry; stimulated with PMA plus thapsigargin | inhibition, % at 10 µM | hit rate 11% among 1,500 | AID 651954; in the data active = inhibition above about 60%
A number is an active result; i = inactive; nt = not tested or not shown.

SMILES | CaV13 FRET inh | ABCB6 inh 2 | Exocytosis inh | VLA-4 inh | Granule exo CP1
COc1ccc(NC(=O)C2C(c3ccccc3)C2(Cl)Cl)c(OC)c1 (stereo not given) | i | i | 66 | i | i
CC(C)NC(=S)N/N=C/c1cccnc1 | i | i | i | i | nt
O=C(NCCN1C(=O)S/C(=C/c2cccnc2)C1=O)C1CC(=O)N(Cc2ccccc2)C1 (stereo not given) | i | i | i | i | nt
C#CCSc1nnc(CNS(=O)(=O)c2ccc(Br)cc2)n1C | nt | i | i | i | nt
CC(=O)CCc1oc2ccc([N+](=O)[O-])cc2c1-c1ccc(C)o1 | i | i | i | i | nt
CCCN1C(=O)c2ccccc2NC1c1cc(OC)c(OC)c(OC)c1 (stereo not given) | i | i | i | i | nt
CCOC(=O)c1c(N2CCN(c3ccccc3)CC2)cc(C)nc1C | i | i | 62 | i | i
Cc1cc([N+](=O)[O-])ccc1NC(=O)c1sc2ncn(CC(=O)N3CCOCC3)c(=O)c2c1C | i | i | i | i | nt
CCCOc1ccc(Cl)cc1/C=C1/C(=O)ON=C1C | i | i | i | i | nt
O=C(NCC1CCN(C(=O)C(=O)c2cc3ccccc3o2)CC1)c1ccncc1 | i | nt | nt | nt | nt
Cc1cc2nc(/C=C/c3cccnc3)[nH]c2cc1C | i | i | 58 | i | i
Cc1c(C(=O)NCc2cccnc2)sc2ncn(CC(=O)N3CCCCC3C)c(=O)c12 (stereo not given) | i | i | i | nt | nt
c1ccc(C2=NOC(c3nnc(-c4ccccc4)o3)C2)cc1 (stereo not given) | i | i | 91 | nt | i
CCOc1ccc(NC(=O)C2C(c3ccccc3)C2(Cl)Cl)cc1 (stereo not given) | i | i | 81 | i | i
CCN(CC(=O)NC1CCS(=O)(=O)C1)S(=O)(=O)c1c(C)c(C)cc(C)c1C (stereo not given) | i | i | i | i | nt
CSc1cccc(NC(=O)c2cccc3cccnc23)c1 | i | i | 82 | i | i
CS(=O)(=O)N1CCN(c2ccc(NC(=O)c3ccc(-c4ccc(Cl)cc4)o3)cc2)CC1 | i | i | i | i | nt
Cc1cc(CNC(=O)COc2ccc([N+](=O)[O-])cc2)c2ccccc2n1 | i | i | 60 | i | i
CCO[C@H]1OC(C(=O)NC2CC2)=C[C@@H](c2c[nH]c3ccccc23)[C@@H]1CCCO | i | i | 56.5 | i | i
COc1ccc(N(C)S(=O)(=O)c2cccc(C(=O)Nc3ccc4c(c3)OCCO4)c2)cc1 | i | i | 90 | i | i
CCCCC[C@H](C)N1C[C@H](COCc2ccccc2)Oc2cc(N3CC[C@@H](O)C3)ccc2S1(=O)=O | i | i | i | nt | nt
COc1cc(CNC(C)c2ccccc2)cc(Br)c1OCc1ccc(F)cc1 (stereo not given) | i | i | 65.3 | i | i
O=S(=O)(c1ccc(SCCO)nc1)N1CCOCC1 | i | i | 60 | i | i
CC1CCCCN1C(=O)COC(=O)c1cc([N+](=O)[O-])ccc1N (stereo not given) | i | i | i | i | nt
CC(=O)N1c2ccc(C)cc2C(c2ccccc2)CC1C (stereo not given) | i | i | 80.1 | i | i
SMILES | CaV13 FRET inh | ABCB6 inh 2 | Exocytosis inh | VLA-4 inh | Granule exo CP1
CCO[C@@H]1OC(C(=O)NC2CC2)=C[C@H](c2c[nH]c3ccccc23)[C@H]1CCCO | i | i | i | i | nt
COc1cc(NC(=O)c2c(-c3ccccc3Cl)noc2C)c2ncccc2c1 | i | i | 82 | i | i
CN(C)CCCN(C(=O)CCc1ccccc1)c1nc2ccc(Cl)cc2s1 | i | i | 72 | i | i
COc1cc(SC)ccc1C(=O)NCCc1c[nH]c2ccccc12 | i | i | 62 | i | i
Cc1ccc(NC(=O)NCC2CC2(Cl)Cl)cc1 (stereo not given) | i | i | i | i | nt
COCCNC(=O)C1CCCN(Cc2cccc(C(F)(F)F)c2)CC1 (stereo not given) | i | i | i | nt | nt
O=C(NCCCN1CCN(c2ccc(F)cc2)CC1)NC12CC3CC(CC(C3)C1)C2 | i | i | 56 | i | i
Cc1ccc(Sc2nc([N+](=O)[O-])nn2C)cc1 | i | i | i | nt | nt
CCN1CCN(c2ccc(NC(=O)CCc3c(C)nc4c(-c5ccccc5)c(C)nn4c3C)cc2)CC1 | i | i | 56 | i | i
CN(Cc1ccccc1O)CC1CCCN(CCc2ccc(Cl)cc2)C1 (stereo not given) | i | i | 68.6 | i | i
COc1cccc(CC(=O)OCC(=O)NC(C)c2ccc(F)cc2)c1 (stereo not given) | i | i | i | i | nt
O=C(NNS(=O)(=O)c1cc(Cl)cc(Cl)c1)c1sccc1-n1cccc1 | i | i | i | i | nt
